ChEMBL document CHEMBL3988442, “University of Dundee, Small-Polar-MMV Screening Library” (2021)

What follows are compounds tested against AMP-activated protein kinase, AMPK (Homo sapiens) (UniProt P54646+O43741+P54619+Q9UGJ0+Q9Y478+Q13131+Q9UGI9) (assay: AMP-dependent Kinase enzyme assay. An in vitro enzyme assay that detects ADP turnover that is directly proportional to AMPK activity. This uses naive AMPK that is activated during the assay with MK-8722). Settings: 30 µM.
Type: functional
Parameters: scale not given: direction of the effect not stated beside the values
`Cc1cc(-c2cnc(N3CCCC(C)C3)nc2C(C)C)on1` (stereo not given) showed a Percent Effect of 10.4%.
Work on `CN(C)c1nc2sc(C(=O)N3CCNC(=O)CC3)cc2s1` yielded a Percent Effect of 0.0719%.
Work on `CCCOc1cccc(OCc2ccon2)c1` yielded a Percent Effect of 4.13%.
`CSCc1noc(-c2ccc(C)c(N3CCNC3=O)c2)n1` showed a Percent Effect of 13.8%.
`CCCN1CCC(CC(=O)NCc2cc(O)ncn2)CC1` was tested, and the Percent Effect was -4.63%.
With `O=S(=O)(NCC1(c2cccs2)CCOCC1)c1ccc2c(c1)OCCO2` the Percent Effect was -2.31%.
`CC(C)C(=O)NCCc1nc(-c2ccncc2)n[nH]1` gave a Percent Effect of 10.7%.
`CCc1nc(CCNc2ncccc2C#N)sc1C` was tested, and the Percent Effect was -3.24%.
Compound `CN1CCN(CCNC(=O)c2sccc2C2CC2)CC1` has a Percent Effect of 3.89%.
`O=C(C1CCCO1)N1CCC(Cn2cc(C3CCCC3)nn2)CC1` (stereo not given) showed a Percent Effect of 3.98%.
Compound `CC(C)Cn1ncc(C(=O)NS(=O)(=O)c2ccccc2)c1C1CC1` has a Percent Effect of 4.86%.
With `Cc1nnc(CN(C)CC(=O)NC(C)(C)c2ccc(F)cc2)n1C` the Percent Effect was 6.43%.
Compound `Cc1nc(CN(C)S(=O)(=O)c2ccc(F)cc2Br)no1` has a Percent Effect of 1.76%.
`Cc1cc(NC(=O)NCCC(=O)N2CCCc3ccccc32)no1` showed a Percent Effect of -0.372%.
`CC1(c2nccs2)CCN(C(=O)CCN2CCOCC2)CC1` gave a Percent Effect of 10.7%.
In the case of `Cn1nc(C(=O)NCc2ccc(OC3CCCCC3)nc2)ccc1=O`, the Percent Effect is reported as 8.07%.
`COc1ccccc1NC(=O)CCNC(=O)c1ccoc1` was tested, and the Percent Effect was -6.87%.
`Cc1nn(C)c(C)c1CC(=O)NCC1(C(N)=O)CCOCC1` showed a Percent Effect of -4.43%.
With `CC(=O)N1CCCN(C(=O)NC(C)Cn2ccnc2)CC1` (stereo not given) the Percent Effect was -5.96%.
With `CCc1oc(C(=O)N[C@@H]2c3ccccc3C[C@@H]2O)cc1C` the Percent Effect was -3%.
`Cc1ccc(CN(C)C(=O)CNC(C)(C)c2noc(C(C)(C)C)n2)o1` was tested, and the Percent Effect was -1.82%.
With `COC1CCN(c2ccc(F)cc2CN(C)S(C)(=O)=O)CC1` the Percent Effect was 6.29%.
For `CCN1CCC(CC(=O)NCCc2nc(O)cc(O)n2)CC1`, the Percent Effect was -0.635%.
Compound `COCCN(C)C[C@@H]1CN(Cc2ccnc3ccccc23)C[C@@H]1CO` has a Percent Effect of -4.2%.
In the case of `CN(Cc1ccc(F)c(F)c1)Cc1cc2c(cc1Br)OCCO2`, the Percent Effect is reported as -7%.
With `CN1CC(C(=O)NCCc2ccc(Br)cc2F)CC1=O` (stereo not given) the Percent Effect was 7.63%.
`CCN(Cc1ccc2c(c1)OCO2)c1ncc(S(N)(=O)=O)s1` gave a Percent Effect of 1.52%.
`CS(=O)(=O)NCC1(O)CCCN(C(=O)CCn2cc(Cl)cn2)CC1` (stereo not given) showed a Percent Effect of -0.47%.
`CNS(=O)(=O)c1c(C)sc2ccccc12` was tested, and the Percent Effect was 7.5%.
With `C[C@@H]1CN(CC(=O)NCc2ccccn2)C[C@]1(C)O` the Percent Effect was 8.43%.
Work on `COCCCN1CCCC(c2nccn2CC2CCC2)C1` (stereo not given) yielded a Percent Effect of 0.821%.
With `CC(NC(=O)C(C)(C)C)c1cc(O)nc(-c2cccnc2)n1` (stereo not given) the Percent Effect was 6.37%.
Compound `CC(C)(C)c1cn2c(n1)C(CNCc1ccccn1)CCC2` (stereo not given) has a Percent Effect of -3.66%.
`O=C(NCCC1CN(C2CCCC2)CCO1)c1c[nH]c(=O)[nH]c1=O` (stereo not given) was tested, and the Percent Effect was 5.79%.
With `COc1ccc(O)c(C(=O)NCC2CCCN(C3CCOCC3)C2)c1` (stereo not given) the Percent Effect was 12.5%.
Compound `O=C(CC1CCCC1)NCCNCc1cccc2c1OCCO2` has a Percent Effect of -3.45%.
For `CN(C)S(=O)(=O)c1ccc(=O)n(CC2CCCO2)c1` (stereo not given), the Percent Effect was 20.4%.
For `Fc1ccc(C2CCCCN2Cc2cc(-c3ccccn3)no2)cc1` (stereo not given), the Percent Effect was 7.03%.
`Cc1cc(CC(=O)NC2CCCN(Cc3ccccc3)C2=O)n[nH]1` (stereo not given) showed a Percent Effect of 9.56%.
Work on `CCN(C(=O)CN1CCCN(c2nc(C)ns2)CC1)C1CC1` yielded a Percent Effect of 5.97%.
